From PubChem BioAssay
In the library only some 10% were active in any assay of this set; here they are far more common.
Six1-Eya2 blk: blocks human Six1 binding to Eya2. Q15475+O00167. AlphaScreen GST-Six1/His-Eya2 binding, biochemical; stronger effect = lower value. activity change, % (test concentration not listed). actives 0.56% (n = 360,000); in the data active means activity change below about -65%; inconclusive means mostly about -30% to -63%; further: on the % scale 0 is the no-effect control and ±100 the full control effect
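AlphaScreen luminescence read after one hour at 37 °C in darkness. Pin-transferred compounds met GST-Six1 and His-Eya2 protein (5X stock 250 nM/500 nM) plus glutathione donor and Ni-chelate acceptor beads (5X, 50 ug/mL).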
G9a block: blocks human histone lysine methyltransferase G9a; G9a H3K9 monomethylation, AlphaScreen, 2 h; actives 8.8% (n = 350,000); Q96KQ7; Potency, µM (highest dose often 102 µM), for the others: at the top dose activity, negative = inhibition, usual class: inhibitors; further: potency means the concentration at half of the fitted maximal effect; on the % scale 0 is the no-effect control and ±100 the full control effect; nearly all actives have a fitted effect of over 75% in size
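Step 1: enzyme (final 20 nM) with compound, 15 min RT. Step 2: substrate peptide 500 nM and SAM 20 uM, 2 h RT. Step 3: anti-H3K9me1 antibody and AlphaScreen beads, 10 min, then plate read.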
CtBP-E1A inh: blocks the CtBP interaction with E1A; activity change, % (concentration not given with the values); AID 651724; AlphaScreen GST-E1A/His-CtBP binding, 1536-well; stronger effect = lower value; actives 0.49% (n = 340,000); in the data active means activity change below about -65%; inconclusive means mostly about -30% to -63%; further: on the % scale 0 is the no-effect control and ±100 the full control effect
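GST-E1A and His-tagged CtBP (125 nM each as 5X stock) were preincubated with pin-transferred compound for 2 h at 37 °C in the dark, then glutathione donor and nickel acceptor beads were added for 1 h before AlphaScreen reading.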
JMJD2A Tudor inh: inhibitors of human JMJD2A Tudor domain | O75164 | AlphaScreen JMJD2A-Tudor / H3K4me3 peptide binding | Potency, µM (top dose mostly 114 µM), without a hit: top-dose activity change, negative = inhibition, most hits filed as inhibitors | actives 4.4% (n = 390,000) | AID 504339; further: potency means the concentration at half of the fitted maximal effect; on the % scale 0 is the no-effect control and ±100 the full control effect; nearly all actives have a fitted effect of over 50% in size
Target sequence (O75164 whole entry, looked up, the tested form may be a part): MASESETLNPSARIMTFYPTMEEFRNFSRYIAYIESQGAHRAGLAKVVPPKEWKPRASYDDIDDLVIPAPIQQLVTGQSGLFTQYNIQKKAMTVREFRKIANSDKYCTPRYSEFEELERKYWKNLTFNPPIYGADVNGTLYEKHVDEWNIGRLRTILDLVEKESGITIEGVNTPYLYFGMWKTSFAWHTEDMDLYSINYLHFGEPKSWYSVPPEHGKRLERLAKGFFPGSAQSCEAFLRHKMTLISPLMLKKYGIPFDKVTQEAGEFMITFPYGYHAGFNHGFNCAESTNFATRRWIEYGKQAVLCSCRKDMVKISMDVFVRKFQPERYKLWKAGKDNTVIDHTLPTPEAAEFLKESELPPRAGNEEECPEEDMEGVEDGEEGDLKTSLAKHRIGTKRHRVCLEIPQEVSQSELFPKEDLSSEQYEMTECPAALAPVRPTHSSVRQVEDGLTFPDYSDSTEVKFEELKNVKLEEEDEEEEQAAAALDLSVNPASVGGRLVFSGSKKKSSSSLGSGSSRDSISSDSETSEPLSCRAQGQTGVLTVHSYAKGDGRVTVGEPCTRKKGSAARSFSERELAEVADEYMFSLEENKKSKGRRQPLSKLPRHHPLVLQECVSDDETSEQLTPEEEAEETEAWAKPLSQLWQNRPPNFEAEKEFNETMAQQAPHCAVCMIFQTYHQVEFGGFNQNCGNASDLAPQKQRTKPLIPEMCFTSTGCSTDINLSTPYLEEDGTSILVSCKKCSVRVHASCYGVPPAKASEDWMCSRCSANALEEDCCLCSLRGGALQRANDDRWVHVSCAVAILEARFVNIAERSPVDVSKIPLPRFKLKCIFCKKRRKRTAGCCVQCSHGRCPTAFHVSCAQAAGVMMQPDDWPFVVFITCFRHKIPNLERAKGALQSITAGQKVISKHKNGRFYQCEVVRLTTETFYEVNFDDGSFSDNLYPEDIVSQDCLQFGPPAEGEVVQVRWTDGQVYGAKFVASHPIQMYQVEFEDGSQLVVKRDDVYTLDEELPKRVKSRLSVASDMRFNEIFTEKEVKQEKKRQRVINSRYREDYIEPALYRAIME
HP1b binding inh: blocks HP1-beta chromodomain binding to methylated histone tails. actives 0.56% (n = 390,000). P83916. AlphaScreen HP1-beta / biotin-H3K9me3 peptide binding. Potency, µM (series often up to 114 µM), for the others: at the highest dose activity change, negative = inhibition, most hits filed as inhibitors; further: potency means the concentration at half of the fitted maximal effect; nearly all actives have a fitted effect of over 70% in size
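HP1-beta protein (50 nM final) preincubated 30 min at room temperature with biotinylated H3(1-18)K9me3 peptide (50 nM) in PBS pH 7.4, 0.01% Tween-20, then compound added for 30 min. AlphaScreen streptavidin donor/nickel chelate acceptor beads (10 ug/mL final), 30 min dark, luminescence read.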
BAZ2B inh: blocks human BAZ2B. Q9UIF8. AlphaScreen BAZ2B-H3K14Ac peptide displacement. Potency, µM (series often up to 114 µM), for inactives: at the highest dose activity change, negative = inhibition, most hits filed as inhibitors. actives 4.4% (n = 360,000). AID 504333; further: potency means the concentration at half of the fitted maximal effect; on the % scale 0 is the no-effect control and ±100 the full control effect; nearly all actives have a fitted effect of over 60% in size
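BAZ2B 50 nM plus b-H3(5-23)K14Ac 50 nM, PBS pH 7.4/0.01% Tween-20, 30 min RT; compound added (max 110 uM), 30 min RT; streptavidin donor/Ni-chelate acceptor beads 10 ug/mL final, 20 min dark; AlphaScreen read.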
Starred values were filed as active, the others as inactive; ? = inconclusive; nt = not tested or not shown; ! = a repeat was not active; [ ] = remark or other dose. Unless noted, the call rests on the fitted dose curve; in most records, active means well fitted inhibition curve with a large enough effect; inconclusive means small, poorly fitted or top-dose-only effect; inactive means no such curve, though single readings can be large or run the other way.

SMILES | Six1-Eya2 blk | G9a block | CtBP-E1A inh | JMJD2A Tudor inh | HP1b binding inh | BAZ2B inh
O=[N+]([O-])c1ccc(CSc2nnc(Cc3ccccc3)n2-c2ccc(F)cc2)cc1 | -11.7 | -12.9%[59 µM] | 6.1 | -34.5% | 3.0% | ?
CSc1nnc(-c2cc3c(-c4ccccc4)nn(C)c3s2)n1C | -73.6* | 2.1% | -74.3* | 14.4%[11.4 µM] | -8.1% | ?
CCn1c(SCC(=O)NC2CCCCC2)nnc1-c1cccs1 | 1.2 | -16.2%[12.7 µM] | -1.3 | 2.0% | 32.6% | -4.8%
Cc1cccc(NC(=O)CCc2nnc3ccc(NCc4ccco4)nn23)n1 | -9.5 | -7.1% | nt | 16.0% | 46.0% | 50.1µM*
Cc1ccc(/C=C/c2onc(C)c2S(=O)(=O)N2CCC(C(=O)NCc3ccc(C)o3)CC2)cc1 | nt | 0.8%[59 µM] | nt | -25.6% | 3.7%[57 µM] | -16.9%
CC(C)C1Nc2c(O)cc(Cl)c([N+](=O)[O-])c2C2C=CCC21 (stereo not given) | -12.5 | 25.1µM* | -17.3 | 39.8µM* | ? | 25.1µM*
c1ccc(OCCN2CCOCC2)cc1 | -2.7 | -29.1%[2.33 µM] | 10.4 | 20µM* | ? | 35.5µM*
CC(C)CN(CC(C)C)C1=N/C(=C\c2ccco2)C(=O)N1c1ccccc1 | 28.2 | ? | 18.8 | -21.9% | -12.2% | -28.5%[57.1 µM]
COc1cc(F)c(S(=O)(=O)N2CCN(S(=O)(=O)c3ccc(NC(C)=O)cc3)CC2)c(F)c1 | nt | nt | nt | -19.0% | nt | nt
CS(=O)(=O)Nc1cccc(-c2ccc3ncnc(N4CCNCC4)c3c2)c1 | nt | 8.6%[0.501 µM] | nt | nt | nt | nt
CCOc1cc(N2CCOCC2)c(OCC)cc1NC(=O)CCS(=O)(=O)c1ccc(Cl)cc1 | -6.4 | 22.4µM* | -9.7 | -31.9% | -16.7% | nt
CCOC(=O)C1CCCN(CC(O)COc2ccc(OC)cc2C(C)(C)C)C1 (stereo not given) | -5.4 | 12.6µM* | -8.4 | ? | 7.94µM* | 50.1µM*
CSCCC(NC(=O)c1ccccc1Cl)C(=O)NCC1COc2ccccc2O1 (stereo not given) | 0.6 | -33.9% | 7.0 | -24.1% | 6.0% | -34.0%
O=c1c(-c2ccccc2)c(-c2ccccc2)oc2cc(O)cc(O)c12 | -14.1 | 41.0%[0.501 µM] | 4.4 | ? | -17.9% | 70.8µM*
O=C(c1ccc(F)cc1)N1CCC(N2CCOCC2)CC1 | 5.6 | 10µM* | 1.3 | 7.94µM* | -54.2% | ?
COc1ccc(S(=O)(=O)NCc2ccccn2)cc1NC(=O)c1ccc(C)cc1 | -8.3 | -6.9% | 0.4 | 6.31µM* | 16.1% | -37.2%
Cc1cc2nc(SCC(=O)N(C)C)c3c(c2cc1C)CCCC3 | -0.7 | 24.3%[59 µM] | 2.1 | -16.0% | 3.0% | -5.6%
O=C(O/N=C\c1ccc(N2CCCCC2)c([N+](=O)[O-])c1)c1c(F)cccc1F | ? | 14.1µM* | ? | ? | ? | ?
CC1(C)Cc2c(sc(NC(=O)c3ccco3)c2C#N)CO1 | 2.0 | -26.6%[59 µM] | -1.2 | -13.5% | 34.0% | -30.5%
NC(=S)NNC(=O)c1cccc(Br)c1 | nt | ? | nt | nt | nt | -22.2%
NC(=O)CSc1oc(-c2ccco2)nc1S(=O)(=O)c1ccc(F)cc1 | 1.8 | ? | 12.9 | -23.2% | 17.5% | -21.9%
Cc1ccc(-c2ccc(/C=N/N=C3/NC(=O)C(CC(=O)O)S3)o2)c([N+](=O)[O-])c1 (stereo not given) | -1.9 | 13.1%[2.33 µM] | -3.1 | -35.1% | 0.6% | ?
Cc1ccccc1NC(=O)CSc1nnc(Cc2cccn2C)n1-c1ccc(F)cc1 | -5.2 | ? | -3.1 | -31.0% | 9.4% | ?
CCC(CC)C(=O)NCCCN1CCOCC1 | 9.3 | -12.1%[59 µM] | 9.8 | -13.1% | 11.6% | 8.3%
COc1ccc(NC(=O)COc2ccc(S(=O)(=O)NC3CCCCC3)cc2)c(OC)c1 | nt | 5.8%[59 µM] | nt | 0.0% | 39.3% | 1.5%[57.1 µM]
SMILES | Six1-Eya2 blk | G9a block | CtBP-E1A inh | JMJD2A Tudor inh | HP1b binding inh | BAZ2B inh
C/C(=N\NC(=S)Nc1ccc(F)cc1)C1CC1 | -2.0 | ? | 10.3 | 28.2µM* | 15.1% | -34.7%
COc1cc(NS(=O)(=O)c2ccc(N/C=C\C(=O)c3ccc(OC)c(OC)c3)cc2)nc(OC)n1 | ? | ? | -6.2 | -13.4% | 26.7% | -10.3%
CCOC(=O)c1cn2nc(SCc3ccccc3)nc2nc1C | 0.7 | 64.8% | 6.5 | 44.1% | 76.7% | 17.5%
CCOC(=O)c1ccc(N2C(=O)c3n[nH]c(-c4ccco4)c3C2c2ccccc2OC)cc1 (stereo not given) | nt | 12.6µM* | nt | ? | -18.5% | nt
CC1CCN(S(=O)(=O)c2ccc(NC(=O)Cc3cccs3)cc2)CC1 | -4.0 | ? | -8.1 | 50.1µM* | 1.0% | ?
CN(C)CCCC1(c2ccc(F)cc2)OCc2cc(C#N)ccc21 (stereo not given) | 1.7 | 70.8µM*! | 1.0 | -22.3% | 10.4% | -2.1%
Cc1cccc(C)c1NC(=O)CCS(=O)(=O)c1ccc2c(c1)CC(C)N2C(=O)C1CC1 (stereo not given) | nt | -33.0%[59 µM] | nt | -18.6% | 36.7% | ?
O=c1oc2c3c4c(cc2s1)CCCN4CCC3 | ? | 7.94µM* | ? | 17.8µM* | ? | 56.2µM*
Cc1cccc[n+]1CC(=O)c1ccc([N+](=O)[O-])cc1 | -2.9 | nt | 3.3 | -6.2% | 46.3% | nt
COc1cc(NC(=O)c2ccc(S(=O)(=O)N(C)c3ccccc3OC)cc2)cc(OC)c1 | -30.0 | nt | -8.4 | -16.6% | 15.3% | nt
CCOC(=O)c1c2c(n(Cc3ccccc3)c1C)C(=O)C(=O)c1ccccc1-2 | ? | nt | -79.2* | 7.08µM* | 25.1µM* | nt
Cc1nccn1CCCNC(=O)CC1C(=O)NCCN1Cc1ccccc1C(F)(F)F (stereo not given) | 7.5 | ? | 0.4 | -19.6% | 46.8% | -8.2%
COc1ccc(CNC(=O)C(C)Sc2ccc(S(=O)(=O)N3CCOCC3)cn2)cc1 (stereo not given) | -2.7 | 31.6µM* | 4.0 | 2.7% | 40.0% | -2.6%
Oc1ccc(C(=S)N2CCN(Cc3ccccc3)CC2)cc1 | -9.7 | 2.24µM* | nt | ? | ? | -24.8%
CCn1c(=O)n(CC)c2cc(N3CCCC3)c(NC(=O)c3ccc(C)c([N+](=O)[O-])c3)cc21 | -13.6 | 8.91µM* | -17.5 | ? | 11.8% | -32.3%
Cc1ccc2c(c1)C(c1ccncc1)=NNC(c1ccccc1)=N2 | 2.9 | 14.8% | 1.1 | -25.4% | -18.5% | -19.8%
